This passage reports Potency and activity change, negative = inhibition results from PubChem BioAssay (NCATS).

Records with an inconclusive call do not appear. Values without a mark were called inactive. Activity calls are given as the source filed them. Calls follow the shape of the dose curve; as a rule, active = well fitted curve in the direction sought with a large enough effect; inconclusive = small, poorly fitted or top-dose-only effect, or another doubt; inactive = no such curve, though single readings can be large; an effect the other way counts as inactive or inconclusive.

One assay relates to C33A. The experiment in a line: Primary qHTS to identify gynecologic anti-cancer compounds using libraries of approved drugs and bioactive compounds (AID 1345084). Also: nearly all actives have a fitted effect of over 55% in size. As to conditions: Gynecologic cancer cell panel viability, ATPlite luminescence, 48 h; series mostly up to 57.5 µM. The essentials: (§1)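 Cell viability after 48 h drug treatment, ATPlite luminescence readout; five doses.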
(In general: qHTS replaces the single test concentration by a dilution series.)

Another assay has as its system CAOV3. The description is as above. As to conditions: Gynecologic cancer cell panel viability, ATPlite luminescence, 48 h; series mostly up to 57.5 µM. The method in brief: as §1
A general note: In ATP-based viability assays light output follows the ATP content of the culture.

The test system of the next assay is JEG-3. Described as above. To be noted: Gynecologic cancer cell panel viability, ATPlite luminescence, 48 h; series mostly up to 57.5 µM. The method in brief:
as §1

The test system of another assay is OV90. Described as above. As to conditions: Gynecologic cancer cell panel viability, ATPlite luminescence, 48 h; series mostly up to 57.5 µM. The essentials: as §1
For the next assay, the system named is SKOV3. The assay is described as above. To be noted: Gynecologic cancer cell panel viability, ATPlite luminescence, 48 h; series mostly up to 57.5 µM. The method in brief: as §1
Another assay relates to Tov112D. The description is as above. To be noted: Gynecologic cancer cell panel viability, ATPlite luminescence, 48 h; series mostly up to 57.5 µM. The method in brief: as §1
Another assay has as its system CASKI. Described as above. To be noted: Gynecologic cancer cell panel viability, ATPlite luminescence, 48 h; series mostly up to 57.5 µM. The essentials: as §1
The subject of another assay is Hek293T. The description is as above. To be noted: Gynecologic cancer cell panel viability, ATPlite luminescence, 48 h, control line for the selectivity index; series mostly up to 57.5 µM. The method in brief:
as §1

Another assay has as its system Es-2. The assay is described as above. To be noted: Gynecologic cancer cell panel viability, ATPlite luminescence, 48 h; series mostly up to 57.5 µM. The essentials:
as §1

For another assay, the system named is HeLa. Described as above. As to conditions: Gynecologic cancer cell panel viability, ATPlite luminescence, 48 h; series mostly up to 57.5 µM. The method in brief: as §1
The next assay deals with PA-1. The assay is described as above. As to conditions: Gynecologic cancer cell panel viability, ATPlite luminescence, 48 h; series mostly up to 57.5 µM. The essentials:
as §1

In the next assay the test system is Tov-21-G. The description is as above. To be noted: Gynecologic cancer cell panel viability, ATPlite luminescence, 48 h; series mostly up to 57.5 µM. The essentials:
as §1

A short description of assay [1]: qHTS assay to identify inhibitors of the type 1 interferon - major histocompatibility complex class I in skeletal muscle: Counter screen cell viability and HiBit confirmation (AID 1347412). Also: nearly all actives have a fitted effect of over 60% in size. To be noted: iHSKM muscle cells + IFN-b, HiBiT or CellTiter-Glo, 24 h. The essentials: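 CRISPR HLA-B*08:01-HiBit immortalized human myoblasts (C25cl48) stimulated with 4 ng/ml IFN-beta and compounds (12-point 1:3, top 46 uM final) for 24 h at 37 C. Duplicate plates read by HiBit lytic luminescence or CellTiter Glo ATP.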
% is scaled to controls: 0 for no effect and ±100 for the full control effect; potency is read from the fitted curve at half-maximal effect.

As to `CC(=O)OC12COC1CC(O)C1(C)C(=O)C(O)C3=C(C)C(OC(=O)C(O)C(NC(=O)OC(C)(C)C)c4ccccc4)CC(O)(C(OC(=O)c4ccccc4)C21)C3(C)C` (centres undefined), the Potency entry in the assay with C33A, in the assay with CAOV3, in the assay with JEG-3, with OV90, with SKOV3 and with Tov112D was “inactive” in each case.

`CN1C2CCC1CC(OC(=O)[C@H](CO)c1ccccc1)C2` (some centres undefined): the Potency result in the assay on C33A, with CAOV3, with CASKI, in the assay on Hek293T and in the assay with JEG-3 was “inactive” in each case.

Take `COC(=O)C1(C)CCC2(C(=O)O)CCC3(C)C(=CCC4C5(C)CC(O)C(OC6OCC(O)C(O)C6O)C(C)(CO)C5CCC43C)C2C1` (centres undefined): the Potency result in the assay with C33A, in the assay with CASKI, in the assay with Es-2, in the assay with HeLa, in the assay with Hek293T and with JEG-3 was “inactive” each time. In addition, the Potency result in the assay on OV90, in the assay with PA-1, in the assay with SKOV3, with Tov-21-G and in the assay on Tov112D was “inactive” each time.

As to `COC(=O)N[C@@H](C)CNc1nccc(-c2cn(C(C)C)nc2-c2cc(Cl)cc(NS(C)(=O)=O)c2F)n1`, the Potency result in the assay on C33A, in the assay on CAOV3, in the assay on CASKI, in the assay with HeLa, in the assay on Hek293T and with OV90 was “inactive” each time. Moreover, the Potency entry with PA-1 and with Tov112D was “inactive” each time. For the same molecule, in the assay on Tov-21-G, the Potency is 1.58 µM (active). In addition, the activity change, negative = inhibition in assay [1] (Viability, at 45.9 µM (top of the series)) was -18.1%.

With `CC1=C(CO)C(=O)O[C@@H]([C@@H](C)[C@H]2CC[C@H]3[C@@H]4C[C@H]5O[C@]56[C@@H](O)C=CC(=O)[C@]6(C)[C@H]4CC[C@]23C)C1`, the Potency in the assay on C33A was 4.47 µM (active); in the assay on CAOV3 it was 8.91 µM (active); with Es-2, 11.2 µM (active); with Hek293T, 11.2 µM (active); in the assay on SKOV3, 8.91 µM (active); in the assay on Tov-21-G it was 7.08 µM (active). Also, the Potency with Tov112D was 10 µM (active); in [1] (HiBiT), 0.883 µM (active).

In the case of `COc1ccc(Oc2cc(C)c(-c3csc(NC(=O)c4ccncc4)n3)c(C)c2)cc1`, the Potency result in the assay on C33A, in the assay on CAOV3 and with Tov112D was “inactive” in each case. Moreover, the values for the Potency in the assay with CASKI and in the assay with SKOV3 were 0.891 µM (active) and 1 µM (active), respectively.

For the molecule `COc1cc2c(NC3CCN(CC4CCCCC4)CC3)nc(N3CCCN(C(C)C)CC3)nc2cc1OCCCN1CCCCC1`, the Potency in the assay on C33A is 14.1 µM (active); with CAOV3 it was 3.98 µM (active); in the assay with Es-2, 3.98 µM (active); with Hek293T, 20 µM (active); with JEG-3, 5.62 µM (active); in the assay on OV90, 3.16 µM (active). The Potency in the assay with PA-1 was 5.62 µM (active); with SKOV3, 3.98 µM (active); in the assay on Tov-21-G it was 20 µM (active); in the assay on Tov112D it was 7.94 µM (active); in [1] (Viability), 24.9 µM (active).

For `O=C(/C=C\n1cnc(-c2cc(C(F)(F)F)cc(C(F)(F)F)c2)n1)N1CC(F)(F)C1`, the Potency result in the assay on C33A and with OV90 was “inactive” each time. The Potency in the assay with CAOV3 is 2.82 µM (active); in the assay with Es-2, 3.16 µM (active); in the assay on HeLa it was 17.8 µM (active); with Hek293T, 1.58 µM (active); in the assay with PA-1, 1.41 µM (active).

Take `C=C1C(=O)O[C@@H]2/C=C(\C)C(=O)/C=C/[C@](C)(O)C[C@@H](OC(=O)C(C)C)[C@@H]12`: the Potency in the assay on C33A is 8.91 µM (active); in the assay on CAOV3, 2.82 µM (active); in the assay with Es-2 it was 3.16 µM (active); with Hek293T it was 4.47 µM (active); with PA-1 it was 4.47 µM (active); in the assay on SKOV3, 5.62 µM (active). For the same molecule, the Potency with Tov-21-G was 3.98 µM (active); in the assay on Tov112D, 15.8 µM (active).

Turning to `Cc1cc(C(=O)N2Cc3cnn(C)c3Nc3ccccc32)ccc1CNC(=O)N1CCC[C@H]1C(=S)N1CCCN(C)CC1`, the Potency result in the assay with C33A, in the assay on CAOV3, with Es-2, in the assay on HeLa, in the assay with Hek293T and in the assay with JEG-3 was “inactive” throughout. Also, the Potency entry in the assay on OV90, in the assay with PA-1, in the assay with Tov-21-G and in the assay on Tov112D was “inactive” in each case.

Take `NC(=O)[C@H]1CCS[C@@H]2C[C@]3(CCCN3C(=O)Cc3ccc(NC(=O)COc4ccc(Cl)cc4Cl)cc3)C(=O)N12`: the Potency entry in the assay on C33A, in the assay on CAOV3, in the assay with Es-2 and with OV90 was “inactive” each time. The Potency with HeLa was 31.6 µM (active); in the assay with PA-1, 15.8 µM (active).

Take `Cc1ccc(S(=O)(=O)c2ccc([N+](=O)[O-])o2)cc1`: the Potency in the assay on C33A is 11.2 µM (active); with CAOV3 it was 11.2 µM (active); with Es-2, 8.91 µM (active); in the assay with Hek293T, 8.91 µM (active); in the assay with PA-1 it was 14.1 µM (active); in the assay on SKOV3, 25.1 µM (active). The Potency in the assay with Tov-21-G was 7.94 µM (active).

As for `Cc1ccc(S(=O)(=O)Cc2nc(-c3ccc(C(=O)NCc4cccnc4)cc3)oc2C)cc1`, the Potency result with C33A, with CAOV3, in the assay on JEG-3 and in the assay with OV90 was “inactive” throughout.

In the case of `CNCc1ccc(-c2cc(-c3nc(-c4ccc(S(=O)(=O)C(C)C)cc4)cnc3N)on2)cc1`, the Potency result in the assay on C33A and in the assay on JEG-3 was “inactive” each time. Further, the Potency with CAOV3 is 14.1 µM (active); with Es-2, 8.91 µM (active); in the assay on PA-1, 11.2 µM (active); in the assay with SKOV3, 3.16 µM (active); in the assay with Tov-21-G, 1.58 µM (active).

Consider `CC(C)(C)Nc1nc(Nc2ccc(C(N)=O)cc2)cc(N)c1C#N`, for which the Potency in the assay on C33A is 25.1 µM (active). For the same molecule, the Potency entry in the assay on CAOV3, with Es-2, in the assay with JEG-3, with OV90 and in the assay on Tov112D was “inactive” in each case.

Take `Cc1nc(NC(=O)N2CCCC2C(N)=O)sc1-c1csc(C(C)(C)C)n1` (centres undefined): the Potency entry with C33A, in the assay on CAOV3, in the assay on Es-2, in the assay on Hek293T, in the assay with JEG-3 and in the assay on OV90 was “inactive” in each case. In addition, the Potency entry with Tov-21-G and in the assay on Tov112D was “inactive” each time. Besides, the Potency with SKOV3 was 3.16 µM (active).

As for `COC(C(=O)N1Cc2[nH]nc(NC(=O)c3ccc(N4CCN(C)CC4)cc3)c2C1)c1ccccc1` (centres undefined), the Potency entry in the assay on C33A, in the assay on Es-2 and with JEG-3 was “inactive” throughout. Moreover, the Potency in the assay on CAOV3 was 1.41 µM (active); in the assay on PA-1 it was 7.94 µM (active); with SKOV3, 17.8 µM (active); with Tov-21-G it was 12.6 µM (active).

As to `Cc1c(CN2CCN(C(=O)C(C)O)CC2)sc2c(N3CCOCC3)nc(-c3cnc(N)nc3)nc12` (centres undefined), the Potency was 2 µM (active) in the assay on C33A; 1.41 µM (active) in the assay with CAOV3; 1.26 µM (active) with CASKI; 0.891 µM (active) in the assay with Hek293T; 1.78 µM (active) in the assay on OV90; 1 µM (active) with SKOV3. For the same molecule, in the assay with Tov-21-G, the Potency is 2.24 µM (active).
